Most compounds without a hit are left out; they make up all but 18% or so of the library.
RORg inh – ROR gamma (mouse) transcription inhibition; P51450; Drosophila S2 Gal4-RORgamma UAS-luciferase reporter, 20 h; Potency, µM (series often up to 53.6 µM), most hits filed as inhibitors; 310,000 compounds, 5.4% hits; further: nearly all actives have a fitted effect of over 60% in size
Target sequence (P51450 whole entry, looked up, the tested form may be a part): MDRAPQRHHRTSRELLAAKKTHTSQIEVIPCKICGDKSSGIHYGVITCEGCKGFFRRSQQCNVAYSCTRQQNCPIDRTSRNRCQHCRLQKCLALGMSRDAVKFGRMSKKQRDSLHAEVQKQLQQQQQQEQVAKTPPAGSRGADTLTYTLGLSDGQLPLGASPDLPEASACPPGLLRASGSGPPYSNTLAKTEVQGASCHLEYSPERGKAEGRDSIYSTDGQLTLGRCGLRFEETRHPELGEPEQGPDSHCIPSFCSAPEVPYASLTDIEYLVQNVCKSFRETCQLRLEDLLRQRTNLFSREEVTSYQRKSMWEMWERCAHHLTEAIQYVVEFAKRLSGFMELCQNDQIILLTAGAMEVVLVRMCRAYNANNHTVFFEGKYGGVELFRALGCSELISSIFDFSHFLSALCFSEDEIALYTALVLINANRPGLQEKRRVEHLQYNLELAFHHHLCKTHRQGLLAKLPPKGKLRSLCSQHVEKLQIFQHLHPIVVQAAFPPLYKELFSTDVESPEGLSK
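ROR gamma transcriptional activity was tracked as Gal4-UAS luciferase output in stably transfected Drosophila Schneider cells, with compound added 1 hr before 700 uM copper sulfate induction and a 20 hr ambient-temperature incubation.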
TDP1 cell noCPT – qHTS for Inhibitors of human tyrosyl-DNA phosphodiesterase 1 (TDP1): qHTS in cells in absence of CPT; Potency, µM (doses to about 46.2 µM), usual class: inhibitors; DT40 Tdp1-/- hTDP1 cells, no CPT, ATP luminescence, 48 h; 420,000 compounds, 15% hits; further: nearly all actives have a fitted effect of over 55% in size
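Growth kinetics read by CellTiter-Glo luminescence after ≥48 hr at 37 °C. Cells: DT40 Tdp1-/- stably carrying human TDP1, 400 per well, compound exposure in the absence of CPT (DMSO vehicle).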
IL-1B inflam inh – inhibitors of inflammasome signaling (IL-1 beta secretion); THP-1 LPS/ATP IL-1B secretion, AlphaLISA, 16 h; stronger effect = lower value; activity change, % at 57.5 µM; 360,000 compounds, 4.7% hits; in the data active means activity change below about -50%; inconclusive means mostly about -30% to -49%
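THP-1 cells pretreated 1 hr with compounds (up to 57.5 uM final), then stimulated with LPS (250 ng/mL final) plus ATP (1.25 mM final); secreted IL-1B measured by AlphaLISA after 16 hr, decreased signal indicating inhibition.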
DT40 TDP1 CPT – DT40-hTDP1 cell growth loss with CPT; Potency, µM (top dose mostly 46.2 µM), most hits filed as inhibitors; 420,000 compounds, 12% hits; chicken DT40 Tdp1-/-;hTDP1 cells + 20 nM CPT, ATP luminescence, 48 h; AID 686979; further: nearly all actives have a fitted effect of over 55% in size
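Chicken DT40 Tdp1-/- cells complemented with human TDP1, 400 cells/well, exposed to compounds plus 20 nM camptothecin for at least 48 h at 37 C; viability read as ATP content by CellTiter-Glo luminescence.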
VP16 counter – counter-screen for ROR gamma inhibitors: Gal4-VP16 reporter; Potency, µM (titrated, usually from 53.6 µM), most hits filed as inhibitors; 310,000 compounds, 3.5% hits; Drosophila S2 Gal4-VP16 UAS-luciferase, luminescence, 20 h;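 further: Gal4-VP16 expression switched on by copper sulfate through the metallothionein promoter; nearly all actives have a fitted effect of over 50% in size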
LDHA inh – inhibitors of human lactate dehydrogenase A | P00338 | purified LDHA, NADH/diaphorase-resazurin fluorescence; stronger effect = lower value | activity change, % (values are at about 110 or 230 µM) | 480,000 compounds, 0.15% hits | AID 1347041; in the data active means activity change below about -30%; inconclusive means mostly about -25% to -30%
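Human LDH5 at 2 nM final in Tris HCl pH 7.4 with 0.06 mM NADH and 0.2 mM pyruvate, reacted 5 minutes at room temperature. Remaining NADH coupled via diaphorase/resazurin; resorufin fluorescence read at 0 and 20 minutes, normalized to enzyme-free and DMSO wells.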
Of the large screens only hits and unclear results are named; the others gave an inactive call. Unless noted, the call rests on the fitted dose curve; in most records, active means well fitted curve in the direction sought with a large enough effect; inconclusive means small, poorly fitted or top-dose-only effect, or another doubt; inactive means no such curve, though single readings can be large; an effect the other way counts as inactive or inconclusive.

CC(=O)C1=C(C)NC(SCC(N)=O)=C(C#N)C1CC(C)C (configuration not stated)	TDP1 cell noCPT inconclusive
Cc1ccc(N(C(C)C(=O)NCc2ccccc2)S(C)(=O)=O)cc1C (configuration not stated)	none (no result: RORg inh, TDP1 cell noCPT, IL-1B inflam inh, DT40 TDP1 CPT, VP16 counter)
CC(C)CC(CNC(=O)c1nn(-c2ccccc2)c(=O)c2ccccc12)N1CCOCC1 (configuration not stated)	none (no result: RORg inh, TDP1 cell noCPT, IL-1B inflam inh, DT40 TDP1 CPT, VP16 counter)
CN1C(=S)SC(C)(C)C1/[N+]([O-])=C/c1ccccc1 (configuration not stated)	none (no result: RORg inh, TDP1 cell noCPT, IL-1B inflam inh, DT40 TDP1 CPT, VP16 counter)
COc1ccc(NC(=O)C(C)(C)C)cc1Cl	none (no result: RORg inh, TDP1 cell noCPT, IL-1B inflam inh, DT40 TDP1 CPT, VP16 counter)
CCCCn1cnc2c1c(=O)n(CC(=O)Nc1cccc(Cl)c1)c(=O)n2CC(C)C	none (no result: RORg inh, TDP1 cell noCPT, IL-1B inflam inh, DT40 TDP1 CPT, VP16 counter)
CCC1(c2ccc(Cl)cc2)NC(=S)N(c2ccc(C)cc2)N1 (configuration not stated)	RORg inh 1.8µM, TDP1 cell noCPT inconclusive, DT40 TDP1 CPT inconclusive
C/C(=N\NC(=O)C1(C)CC1(Br)Br)c1ccc(NC(=O)C2CCC2)cc1 (configuration not stated)	TDP1 cell noCPT inconclusive, DT40 TDP1 CPT 18.4µM
CCc1nc2ccc(C(=O)N(C)Cc3ccccc3)cn2c1N(C)Cc1ccc(OC)cc1	TDP1 cell noCPT 12µM, DT40 TDP1 CPT 12µM (no result: RORg inh, VP16 counter)
O=C(NCc1ccc(Cl)cc1)OCc1ccccc1	none (no result: RORg inh, TDP1 cell noCPT, IL-1B inflam inh, DT40 TDP1 CPT, VP16 counter)
Cc1ccc(/C(N)=N/OC(=O)c2ccc3c(c2)OCO3)cc1	RORg inh inconclusive, TDP1 cell noCPT inconclusive, VP16 counter inconclusive
O=C1C=Cc2cccc3ccc(O)c1c23	TDP1 cell noCPT 14.6µM, IL-1B inflam inh inconclusive, DT40 TDP1 CPT 23.1µM (no result: RORg inh, VP16 counter)
CC(C(=O)c1ccc(-c2ccccc2)cc1)[n+]1cccc(NC(=O)c2ccccc2)c1 (configuration not stated)	TDP1 cell noCPT 15µM, IL-1B inflam inh inconclusive, DT40 TDP1 CPT 18µM
O=C(NC(=S)Nc1ccccc1Br)c1cccnc1	RORg inh 10µM, TDP1 cell noCPT inconclusive, VP16 counter 17.8µM
O=C(Nc1ccncc1)c1ccc(S(=O)(=O)Nc2ccccc2)cc1	TDP1 cell noCPT 12µM, DT40 TDP1 CPT 15µM
COc1ccc2cc3cc(C(=O)Nc4ccccc4N4CCN(C)CC4)oc3nc2c1	TDP1 cell noCPT 4.6µM, IL-1B inflam inh -96, DT40 TDP1 CPT 4.6µM
CC1CCCC(C)N1C(=O)c1ccc(CS(=O)(=O)c2ccccc2)cc1 (configuration not stated)	TDP1 cell noCPT 15µM, DT40 TDP1 CPT inconclusive, VP16 counter inconclusive
Nc1ncnc2c1ncn2CCOCP(=O)(O)O	none (no result: IL-1B inflam inh, LDHA inh)
Cc1ccc(F)c(C(=O)N2CCCC(C)(C(=O)NS(=O)(=O)C3CC3)C2)c1F (configuration not stated)	TDP1 cell noCPT 5.8µM, DT40 TDP1 CPT 6.5µM (no result: RORg inh, VP16 counter)
CCCCCC(=O)Nc1nc(C)c(-c2csc(Nc3cc(OC)ccc3OC)n2)s1	TDP1 cell noCPT 2.9µM, DT40 TDP1 CPT 4.1µM
CCCCN(c1ccccc1)c1ncnc2c1cnn2-c1ccc(Cl)cc1	TDP1 cell noCPT 18.4µM, DT40 TDP1 CPT 16.4µM (no result: RORg inh, IL-1B inflam inh, VP16 counter)
C=C1CCC(O)C2(C)CCC3C(C)C(=O)OC3C12O (configuration not stated)	none
CN(C)c1ccc(CNC(=O)c2ccc(NC(=O)c3nsc4ccccc34)cc2)cc1	TDP1 cell noCPT inconclusive (no result: RORg inh, IL-1B inflam inh, VP16 counter)
